High-throughput results as filed in PubChem.
NS1 function inh = influenza NS1 inhibition; 270,000 tested, 0.4% active; Potency, µM (highest dose often 46.1 µM); further: actives are rising curves; nearly all actives have a fitted effect of over 50% in size
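S. cerevisiae expressing influenza A NS1, grown in glucose, washed, then diluted 1:100 into pH 6.0 -URA galactose medium with 23 nl compound. Growth recovery read as OD600; NS1-free strain serves as control.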
SARS PLpro yeast-1 = inhibitors of SARS-CoV papain-like protease in yeast. S. cerevisiae expressing SARS-CoV PLpro, growth rescue. Potency, µM (highest dose often 32.9 µM), actives largely listed as activators. 330,000 tested, 0.19% active; further: nearly all actives have a fitted effect of over 55% in size
AMA1 RON2 block = inhibitors of Plasmodium falciparum AMA1-RON2 interaction | 360,000 tested, 0.2% active | AlphaScreen AMA1-biotinylated RON2 peptide binding | Potency, µM (series often up to 58.2 µM), usual class: inhibitors; active means well fitted inhibition curve with a large enough effect; inconclusive means small, poorly fitted or top-dose-only effect; inactive means no such curve, though single readings can be large or run the other way; further: nearly all actives have a fitted effect of over 45% in size
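AMA1 (3D7) with his tag at 25 nM final met compounds first, then biotinylated RON2 peptide at 25 nM; detection used donor plus acceptor beads, 10 µg/mL apiece, read by AlphaScreen after 30 min at room temperature.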
SARS PLpro yeast-2 = Rescues yeast growth by inhibiting SARS-CoV PLpro; shares compounds with SARS PLpro yeast-1; yeast expressing SARS-CoV PLpro, growth phenotype rescue; calls only; 1,000 tested, 19% active; AID 652038; call rule not given here
Hits are given with their value; n = inactive; u = inconclusive; x = no result given; + = active, no number; [ ] = remark or other dose. Shown are actives, neighbours in structure and some others; about 0.65% of the full set was active somewhere. Unless noted, the call rests on the fitted dose curve.

SMILES | NS1 function inh | SARS PLpro yeast-1 | AMA1 RON2 block | SARS PLpro yeast-2
Brc1ccc(OCc2nc(-c3ccccn3)n[nH]2)cc1 | n | u | n | +
CN1/C(=C\C(=S)NC(=O)c2ccccc2Cl)C(C)(C)c2ccccc21 | n | u | n[11.6 µM] | +
Nc1ncnc2nn([C@H]3O[C@@H](CO)[C@@H](O)[C@H]3O)nc12 | n | x | x | x
CCCCCCN(C(=O)CCCN1C(=O)NC(c2ccc([N+](=O)[O-])cc2)C(C(=O)OCc2ccccc2)=C1C)C(C)C(=O)NCCCC (configuration not stated) | x | u | n | n
C=C(C)CCOC(=O)C(CC(=O)O)NCc1ccco1 (configuration not stated) | n | n | n | x
COc1ccccc1N1CCN(C(=O)CCc2nnc3ccc(N4CCC(C)CC4)nn23)CC1 | n | n | n | x
COc1cc(/C=N/n2c(SC)nnc(C(C)(C)C)c2=O)ccc1O | n | 15.8µM | n | n
COc1cc(CNc2ccc3[nH]c(=O)[nH]c3c2)ccc1OCc1ccccc1F | n | n | n | x
COc1ccc2c(c1)OC[C@H]1[C@H]2N2C(=O)CN(Cc3ccc(F)cc3)C(=O)[C@@]2(C)[C@H]1c1ccccc1 | x | n | n | x
COc1ccc(CNC(=O)C2(C)Cc3c(-c4ccc5c(c4)OCO5)ccnc3O2)cc1OC (configuration not stated) | x | x | n | x
CCOc1cccc(/C=N/Nc2ccc(S(=O)(=O)N(CC)CC)cn2)c1O | n | 7.9µM | n | n
Cc1ccccc1NC(=S)NCc1ccc2c(c1)cc(C)n2C | u | n | n | x
O=C(COC(=O)/C=C/c1cccs1)Nc1nc(-c2ccccc2)cs1 | n | 14µM | n | +
CCc1ccc(NC(=O)c2ccc(OC)c([N+](=O)[O-])c2)cc1 | n | u | n | n
Cc1cccc(NCc2ccc(O)c3ncccc23)c1 | n | n | n | x
Cc1ccc(CCc2nnc(SCC(=O)Nc3ccccc3Cl)n2-c2ccccc2)o1 | n | n | n | x
O=C(NC1CCCCC1)/C(=N\O)c1ccccn1 | n | u | n | n
CCN1CCN(CC(O)COCc2ccccc2)CC1 (configuration not stated) | n | n | n | x
CN1C(=O)c2ccccc2N(C)C1c1ccc2c(c1)OCO2 (configuration not stated) | n | n | n | x
COC(=O)c1cc(OC)c(OC)cc1NCC(=O)Nc1ccc(OC)c(OC)c1 | n | n | u | x
C[C@@]12C(=O)N(c3ccc(Cl)cc3)C(=O)N1[C@@H]1c3ccccc3OC[C@@H]1[C@H]2c1ccccc1 | x | n | n | x
O=C1OCCN1C(=O)[C@H]1[C@H](c2ccccc2)C(c2cccc(Cl)c2)=NN1c1ccccc1 | x | u | n | +
CCc1nc(NC(=O)NS(=O)(=O)c2ccccc2C(=O)OC)nc(OC)n1 | x | n | n | x
COc1cc2c(cc1OC)[C@@H]1O[C@](CCCCN3C(=O)c4ccccc4C3=O)(C2)Oc2cc(C)n(-c3ccccc3)c(=O)c21 | n | n[6.58 µM] | x | x
COc1ccc(CCNC(=O)Cn2nc([N+](=O)[O-])c(Br)c2C)cc1OC | n | u | n | n
SMILES | NS1 function inh | SARS PLpro yeast-1 | AMA1 RON2 block | SARS PLpro yeast-2
CC(=O)OCCOc1nc(NC(C)C)nc(NC(C)C)n1 | n | n | n | x
COc1ccc(C2=NN(C(=O)c3ccc(Cl)c([N+](=O)[O-])c3)C(c3ccccc3)C2)cc1 (configuration not stated) | n | u | n | u
O=C(Cc1c(F)cccc1Cl)Nc1ccc(S(=O)(=O)Nc2nccs2)cc1 | n | n | n | x
Cc1ccc(C2=NCCn3c2c2ccccc2[n+]3[O-])cc1 | x | n | n | x
COc1cccc(NC(=O)CSc2cccc[n+]2[O-])c1 | x | n | n | x
Cc1ccccc1-c1cc(=O)c2c(O)cccc2o1 | n | n | n | x
O=C(CCCCC(=O)OC1CCCCC1)OC1CCCCC1 | x | x | n | x
COc1cc2c(cc1OC)CC(C(=O)NCc1ccccc1)NC2 (configuration not stated) | n | n | n | x
Cc1ccc(N(C(=O)Cn2nnc3ccccc32)C(C(=O)NCc2ccccc2)c2ccccn2)cc1 (configuration not stated) | n | n | n | x
CCCNC(=O)c1ccc(Cn2c(=S)[nH]c3c([nH]c4ccc(OC)cc43)c2=O)cc1 | u | 14µM | n[2.32 µM] | n
O=S(=O)(c1ccc(OCC(O)CN2CCN(c3ccccc3O)CC2)cc1)N1CCOCC1 (configuration not stated) | n | n | n | x
Cc1ccc(NC(=O)CNC(=O)c2ccc(C)o2)cc1 | n | n | n | x
CN(C)CCCN1c2ccccc2CCc2ccc(Cl)cc21 | n | n | n | x
CCCCCC(=O)N/N=C(\C)c1ccc(N2CCCCC2)cc1 | n | 14µM | n | n
COc1cc(/C=C/C(=O)O)cc(S(=O)(=O)Nc2ccc3[nH]c(=O)[nH]c3c2)c1OC | n | n | n | x
CCOC(=O)[C@@H]1[C@H]2COc3ccccc3[C@H]2N2C(=O)N(c3cccc(C)c3)C(=O)[C@]12C | x | n | n | x
CC1(C(=O)NS(=O)(=O)c2cccc(C#N)c2)CCN1C(=O)C1(c2ccc(Cl)cc2)CCC1 (configuration not stated) | x | x | n | x
Cn1cccc1/C=N/N1CCN(Cc2ccccc2)CC1 | n | n | n | x
CCOC(=O)CN(C(=O)COc1nc(-c2ccccc2)cc(C)c1C#N)c1ccccc1C | n | n | n | x
O=C(CCCn1c(=S)[nH]c2cc3c(cc2c1=O)OCO3)NCc1cccc(Cl)c1 | n | n | n | x
CCN(CC)C(=O)Cn1cc(S(=O)(=O)CC(=O)NCCc2ccccc2)c2ccccc21 | n | n | n | x
O=C(Nc1ccc(Cl)cc1)c1cccc(NC2=NC3CS(=O)(=O)CC3S2)c1 (configuration not stated) | n | n | n | x
COCCN(C(=O)CSc1nnc(-c2ccncc2)n1C)c1c(N)n(CC(C)C)c(=O)[nH]c1=O | x | x | n | x
O=C(O)CCC(=O)Nc1ccccc1C(=O)Nc1ccccc1 | n | n | n | x
CCN(c1ccccc1)S(=O)(=O)c1csc(C(N)=O)c1 | n | n | n | x
SMILES | NS1 function inh | SARS PLpro yeast-1 | AMA1 RON2 block | SARS PLpro yeast-2
O.O.[NH-]C1(C(=O)O)CCCC1.[NH-]C1(C(=O)O)CCCC1.[Ni+2] | n | x | x | x
Clc1ccc(OCc2nc(-c3ccccn3)n[nH]2)cc1 | n | n | n | x
COc1cc(C(=O)NCCC(=O)NC(C)CCc2ccccc2)cc(OC)c1OC (configuration not stated) | n | n | n | x
COC(=O)c1ccc2c(=O)n(NC(=O)C(c3ccccc3)c3ccccc3)c(=S)[nH]c2c1 | n | u | n | n
CCn1nnc(-c2ccccc2NS(=O)(=O)c2ccc(S(=O)(=O)N(C)C3CCCCC3)cc2)n1 | n | u | n | +
O=C(Nc1ccc2ncccc2c1)c1ccccc1 | n | n | n | x
Cc1onc(-c2ccccc2)c1C(=O)OCc1nnc(-c2ccccc2)o1 | x | n | n | x
COc1ccc(/C=N/n2c(SC)nnc(C(C)(C)C)c2=O)cc1OC | n | n | n | x
O=C(CN1CCN(C(=O)c2ccco2)CC1)Nc1ccc(F)cc1F | n | n | n | x
COc1ccc2c(c1)OC[C@H]1[C@H]2N2C(=O)CN(Cc3ccc(C)cc3)C(=O)[C@@]2(C)[C@H]1c1ccccc1 | x | 11.2µM | n | n
CCOC(=O)c1sc(=S)n(C)c1NC(=O)c1ccccc1Cl | n | 22µM | n | n
